Assay results taken from PubChem BioAssay AID602405 (Broad Institute, 2012).
Screen size: about 360,000 compounds; about 350 (0.097%) were called active. Cut-off read from the data, not from the text of the source: active = inhibition above about 16% (passing the limit was not always enough); inconclusive = no clear call, values can overlap the other calls; inactive = below that. This excerpt belongs to a sample that is enriched for actives.

System: UDP-N-acetylbacillosamine N-acetyltransferase PglD (Campylobacter jejuni)
Experiment: blockers of PglD enzyme activity – biochemical, DTNB colorimetric, single point, primary screen (AID 602405)
Settings: purified PglD enzyme, DTNB colorimetric CoA detection; at 12.5 µM; active compounds read high

Row | Compound | inhibition
1 | COC(=O)[C@H]1[C@H](CO)[C@H]2Cn3c(cccc3=O)[C@H]2N1CC1CC1 | 3.33% (inactive)
2 | C/C=C/c1ccc([C@H]2[C@H](CO)N3CCCCN(C(=O)Cc4ccncc4)C[C@@H]23)cc1 | 4.91% (inactive)
3 | COC(=O)[C@H]1[C@H](CO)[C@H]2Cn3c(ccc(-c4ccccc4F)c3=O)[C@@H]1N2C(=O)C1CCC1 | -2.57% (inactive)
4 | c1ccc2sc(C3CCCNC3)nc2c1 (stereo not given) | 3.32% (inactive)
5 | c1ccc2sc(N3CCNCC3)nc2c1 | 53.7% (active)
6 | O=C(Cc1ccncc1)N1CCCCN2[C@@H](CO)[C@H](c3ccc(-c4ccncc4)cc3)[C@@H]2C1 | 18.4% (active)
7 | CC(=CCOc1ccc2ccc(=O)oc2c1)C1=CC(=O)C(C)(C)O1 | 2.27% (inactive)
8 | O=C(O)[C@H]1[C@H](CO)[C@H]2Cn3c(cccc3=O)[C@@H]1N2C(=O)c1ccccc1 | 3.27% (inactive)
9 | COc1ccc(-c2ccc([C@H]3[C@H](CO)N4CCCCN(C(=O)Cc5ccncc5)C[C@@H]34)cc2)cc1 | 2.61% (inactive)
10 | C[C@H](CO)N1C[C@H](C)[C@H](CN(C)C(=O)Oc2ccc3ccccc3c2)OCc2cnnn2CCCC1=O | -0.0925% (inactive)
